High-throughput results from PubChem BioAssay.
Hits are enriched below; roughly 0.9% of the tested compounds scored in any of these assays.
RGS12 GoLoco inh = qHTS Assay for Inhibitors of RGS12 GoLoco Motif Activity (Red Fluorophore). Guanine nucleotide-binding protein G(i) subunit alpha-1 (Homo sapiens), P63096. Gai1:RGS12 GoLoco peptide FP, rhodamine, 10 min. Potency, µM (highest dose often 61.6 µM), inactives show at the top dose activity, negative = inhibition, hits mostly inhibitors. hit rate 0.44% among 230,000. AID 880, 2007; active = well fitted inhibition curve with a large enough effect, not every such curve was filed as active; inactive = no such curve, though single readings can be large or run the other way; also: nearly all actives have a fitted effect of over 30% in size
Target sequence (P63096 whole entry, looked up): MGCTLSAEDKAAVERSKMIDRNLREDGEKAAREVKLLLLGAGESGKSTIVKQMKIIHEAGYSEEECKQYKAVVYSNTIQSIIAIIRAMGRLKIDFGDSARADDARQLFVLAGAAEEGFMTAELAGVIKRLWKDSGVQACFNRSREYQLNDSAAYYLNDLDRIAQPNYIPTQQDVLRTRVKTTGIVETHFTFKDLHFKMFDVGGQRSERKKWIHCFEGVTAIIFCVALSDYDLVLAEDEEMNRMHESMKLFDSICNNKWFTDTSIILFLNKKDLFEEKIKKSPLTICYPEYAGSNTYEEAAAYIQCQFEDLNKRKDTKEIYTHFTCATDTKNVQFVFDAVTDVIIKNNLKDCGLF
BLM inh-1 = qHTS Assay for Inhibitors of Bloom's syndrome helicase (BLM). RecQ-like DNA helicase BLM (Homo sapiens), P54132. recombinant BLM DNA unwinding, fluorescence dequenching. Potency, µM (titrated, usually from 56.1 µM), inactives show top-dose activity change, negative = inhibition, usual class: inhibitors. hit rate 0.2% among 350,000. AID 2528, 2010;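 also: plate controls were vehicle for no effect and no enzyme for full effect; nearly all actives have a fitted effect of over 35% in size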
RECQ1 inh-1 = qHTS Assay for Inhibitors of RecQ-Like Dna Helicase 1 (RECQ1) | ATP-dependent DNA helicase Q1 (Homo sapiens), P46063 | RECQ1 DNA unwinding, red fluorescence kinetic read | Potency, µM (highest dose often 57.3 µM), without a hit: at the highest dose activity, negative = inhibition, hits mostly inhibitors | hit rate 0.54% among 240,000 | AID 2549, 2010;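 also: plate controls were vehicle for no effect and no enzyme for full effect; nearly all actives have a fitted effect of over 30% in size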
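50 nM RECQ1T1 preincubated 15 min with compound in Tris pH 8.0 buffer with MgCl2, DTT, Tween-20 and 2.5 ug/ml poly(dI-dC); started with 200 nM TAMRA/BHQ-2 forked duplex and 2 mM ATP. Unwinding read as fluorescence (525/598 nm), two reads 2 h apart.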
TRb SRC2 PPI = qHTS for Inhibitors of the Interaction of Thyroid Hormone Receptor and Steroid Receptor Coregulator 2 | TRbeta-SRC2 peptide binding, fluorescence polarization; receptor liganded with 1 µM T3 | Potency, µM (doses to about 106 µM), inactives show at the highest dose activity change, negative = inhibition, usual class: inhibitors | Thyroid hormone receptor beta (Homo sapiens), P10828 | hit rate 0.065% among 280,000;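 also: plate controls were bound peptide for no effect and peptide without receptor for full effect; nearly all actives have a fitted effect of over 50% in size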
Target sequence (P10828 whole entry, looked up): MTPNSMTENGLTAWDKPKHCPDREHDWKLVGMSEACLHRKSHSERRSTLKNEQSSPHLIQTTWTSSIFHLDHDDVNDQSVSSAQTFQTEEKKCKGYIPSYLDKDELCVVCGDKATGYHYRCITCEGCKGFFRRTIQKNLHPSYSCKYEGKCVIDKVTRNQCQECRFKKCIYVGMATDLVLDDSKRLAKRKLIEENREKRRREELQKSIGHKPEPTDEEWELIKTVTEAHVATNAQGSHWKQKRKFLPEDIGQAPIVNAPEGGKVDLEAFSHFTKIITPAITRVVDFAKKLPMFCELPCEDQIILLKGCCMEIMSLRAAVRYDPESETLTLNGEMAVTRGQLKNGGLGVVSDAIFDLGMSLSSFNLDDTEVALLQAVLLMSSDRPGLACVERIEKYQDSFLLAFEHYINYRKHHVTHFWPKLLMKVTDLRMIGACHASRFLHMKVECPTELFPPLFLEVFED
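TRb LBD 0.6 uM + Texas Red SRC2 peptide 20 nM, 1 uM T3, Tris buffer w/ 5% DMSO; compound pinned, 5 h RT; FP read ex 555/em 632; normalized to unbound and bound controls.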
APE1 inh-1 = qHTS Assay for Inhibitors of the Human Apurinic/apyrimidinic Endonuclease 1 (APE1); DNA repair nuclease/redox regulator APEX1 (Homo sapiens), P27695; recombinant APE1, TAMRA/BHQ-2 abasic DNA cleavage fluorescence; Potency, µM (highest dose often 65.8 µM), inactives show at the top dose activity change, negative = inhibition, usual class: inhibitors; hit rate 0.35% among 350,000; AID 2517, 2012;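 also: plate controls were vehicle for no effect and reference inhibitor for full effect; nearly all actives have a fitted effect of over 55% in size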
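APE1 at 0.75 nM preincubated 15 min at room temperature with compound. Reaction then started with 50 nM double-stranded THF-abasic substrate labelled with TAMRA/BHQ-2, and 525/598 nm fluorescence read kinetically. Activity taken as third-minus-first read difference, normalized to DMSO and NSC13755 controls.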
TexasRed fluor = Total Fluorescence Counterscreen for Inhibitors of the Interaction of Thyroid Hormone Receptor and Steroid Receptor Coregulator 2; TRb/SRC2 Texas Red total fluorescence interference; Potency, µM (top dose mostly 106 µM), for the others: at the highest dose fluorescence change, negative = quenching; hit rate 0.29% among 280,000; active = well fitted curve in either direction with a large enough effect; inconclusive = small, poorly fitted or top-dose-only effect
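Flags fluorescent or light-absorbing compounds by total fluorescence, S + 2P, at 555 nm excitation and 632 nm emission. Mixture: 20 nM Texas Red SRC2 peptide, 0.6 uM human TRb LBD, 1 uM T3, 5% DMSO; compound exposure 5 h at ambient temperature.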
APE1 dye cs = Counterscreen for APE1 Inhibitors: Fluorescent Dye Displacement Assay. shares compounds with APE1 inh-1. DNA fluorescent dye displacement counterscreen, fluorescence. Potency, µM (doses to about 28.5 µM), for the others: top-dose activity change, negative = inhibition, hits mostly inhibitors. hit rate 7% among 480. AID 2564, 2010;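 also: loss of thiazole orange fluorescence as the dye is displaced from duplex DNA; 0% = ThO with dsDNA and no compound and -100% = ThO without dsDNA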
EndoIV counter = Counterscreen for APE1 Inhibitors: qHTS Assay for Inhibitors of Endonuclease IV | E. coli Endo IV, fluorogenic AP-site DNA cleavage | shares compounds with APE1 inh-1 | Potency, µM (series often up to 27.1 µM), for the others: top-dose activity change, negative = inhibition, actives largely listed as inhibitors | hit rate 4% among 560;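 also: plate controls were uninhibited enzyme wells for no effect and no enzyme buffer wells for full effect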
APE1 inh-2 = Confirmation qHTS Assay for Inhibitors of the Human Apurinic/apyrimidinic Endonuclease 1 (APE1). shares compounds with APE1 inh-1. purified APE1, fluorogenic abasic-site DNA cleavage. Potency, µM (doses to about 57.1 µM), without a hit: at the top dose activity change, negative = inhibition, most hits filed as inhibitors. hit rate 44% among 750; also: nearly all actives have a fitted effect of over 30% in size
APE1 FP inh = qHTS FP-Based Assay for Inhibitors of the Human Apurinic/apyrimidinic Endonuclease 1 (APE1); AID 2573, 2010; Potency, µM (series often up to 28.5 µM), inactives show top-dose activity, negative = inhibition, actives largely listed as inhibitors; APE1 binding to TAMRA-labelled double-stranded DNA, fluorescence polarization displacement; hit rate 7% among 480; shares compounds with APE1 inh-1
BLM inh-2 = qHTS Confirmation Assay for Inhibitors of Bloom's syndrome helicase (BLM); shares compounds with BLM inh-1; BLM DNA unwinding, fluorescence quenching, biochemical; Potency, µM, inactives show max response, negative = inhibition, hits mostly inhibitors; hit rate 40% among 220;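 also: strand separation dequenches TAMRA so unwinding raises red fluorescence; series mostly up to about 69 µM; nearly all actives have a fitted effect of over 45% in size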
RECQ1 conf = Confirmation qHTS Assay for Inhibitors of RecQ-Like Dna Helicase 1 (RECQ1); shares compounds with RECQ1 inh-1; RECQ1 helicase DNA unwinding, fluorescence; Potency, µM (doses to about 229 µM), without a hit: top-dose activity change, negative = inhibition, usual class: inhibitors; hit rate 28% among 610; AID 2708, 2010; also: nearly all actives have a fitted effect of over 45% in size
RECQ1 ADP FP = Counterscreen for RECQ1 Inhibitors: ADP Fluorescence Polarization Displacement Assay | shares compounds with RECQ1 inh-1 | ADP fluorescence polarization displacement counterscreen | Potency, µM (top dose mostly 228 µM), for the others: at the highest dose activity change, negative = inhibition, most hits filed as inhibitors | hit rate 27% among 530 | AID 2711, 2010; also: nearly all actives have a fitted effect of over 45% in size
RECQ1 inh-2 = Confirmation qHTS Assay for Inhibitors of RecQ-Like Dna Helicase 1 (RECQ1) - Round 2 Cherry Picks | shares compounds with RECQ1 inh-1 | recombinant RECQ1 DNA unwinding, red fluorescence | Potency, µM (highest dose often 119 µM), without a hit: at the highest dose activity, negative = inhibition, hits mostly inhibitors | hit rate 15% among 1,100 | AID 504841, 2011; also: nearly all actives have a fitted effect of over 50% in size
* hit, by the source's call; ? = inconclusive; . = no result shown; ! = not active in a repeat; [ ] = remark or other dose. Unless noted, calls follow the shape of the dose curve; as a rule, active = well fitted curve in the direction sought with a large enough effect; inconclusive = small, poorly fitted or top-dose-only effect, or another doubt; inactive = no such curve, though single readings can be large; an effect the other way counts as inactive or inconclusive. Unless noted, % is scaled to controls: 0 for no effect and ±100 for the full control effect; potency is read from the fitted curve at half-maximal effect.

SMILES | RGS12 GoLoco inh | BLM inh-1 | RECQ1 inh-1 | TRb SRC2 PPI | APE1 inh-1 | TexasRed fluor | EndoIV counter | APE1 inh-2 | others
Nc1ccc2ccc3cccc[n+]3c2c1 | . | -2% | . | . | -14% | . | . | .
CN(C)[C@@H]1C(=O)C(C(N)=O)=C(O)[C@]2(O)C(=O)C3=C(O)c4c(O)cccc4[C@@](C)(O)[C@H]3[C@H](O)[C@@H]12 | 5.6µM* | -11%[21.4 µM] | 13µM* | -8%[53 µM] | ? | -8%[53 µM] | . | . | RECQ1 conf=63%[69.1 µM];RECQ1 ADP FP=45µM*
O=c1oc2ccccc2c(O)c1C(c1ccccn1)c1c(O)c2ccccc2oc1=O | -17% | -15% | 7.9µM* | -7% | ? | -9% | . | . | RECQ1 inh-2=?
Brc1ccc(Br)cc1 | . | . | . | -5%[201 µM] | . | 2%[201 µM] | . | .
CCCCC(O)(Cn1cncn1)c1ccc(Cl)cc1Cl (centres undefined) | . | . | . | 0%[201 µM] | . | -1%[201 µM] | . | .
N#CC(=Cc1ccc(O)c(O)c1)C(N)=S | 28% | . | ? | 0% | ? | -8% | -8%[57.1 µM] | -25%
CCN(CC)C(=O)SCc1ccc(Cl)cc1 | . | . | . | 3%[201 µM] | . | -2%[201 µM] | . | .
O=C(CN1C(=O)S/C(=C\C=C\c2ccccc2)C1=O)Nc1ccccc1C(=O)O | 8% | -8% | -13% | 2% | 1% | -2% | . | . | RECQ1 conf=112µM*;RECQ1 ADP FP=-15%
O=C=Nc1ccc(Cl)cc1 | . | . | . | -2%[201 µM] | . | -6%[201 µM] | . | .
CCCCC(=O)N/N=C/c1c(O)n(Cc2ccco2)c(=O)[nH]c1=O | 28% | 3% | 32µM* | 10% | -11% | 0% | . | . | RECQ1 inh-2=-13%
CC(=O)Nc1ccc(N=Cc2c(O)n(Cc3ccco3)c(=O)[nH]c2=O)cc1 | 0% | ? | ? | 1% | ? | -3% | . | -26% | RECQ1 inh-2=?
O=C1NC(=O)N(c2ccccc2)C(=O)/C1=C\C=C\c1ccccc1 | -2% | -11% | -14% | 4% | -2% | -4% | . | .
CCOc1nc(F)cc2nc(S(=O)(=O)Nc3c(Cl)cccc3Cl)nn12 | . | . | . | -4%[201 µM] | . | 9%[201 µM] | . | .
Clc1ccc(C2(Cn3cncn3)CC(Br)CO2)c(Cl)c1 (centres undefined) | . | . | . | 3%[201 µM] | . | 0%[201 µM] | . | .
Nc1c(C(=O)NCCc2ccccc2)c2nc3ccccc3nc2n1CCN1CCOCC1 | 17% | -13% | 8.9µM* | -4% | -5% | -1% | . | . | RECQ1 conf=-7%[114 µM];RECQ1 ADP FP=-5%[91.9 µM];RECQ1 inh-2=-17%
C#CCN1C(=O)COc2cc(F)c(N3C(=O)C4=C(CCCC4)C3=O)cc21 | . | . | . | -3%[201 µM] | . | -12%[201 µM] | . | .
O=C(CCN1CC2CCC(CC2)C1)c1cccs1 | 4%[14.2 µM] | . | . | . | . | . | . | .
c1ccc2c(c1)[nH]c1cnccc12 | 5% | 6% | 28% | -3% | 23% | -3% | . | .
ClCc1ccccc1Cl | . | . | . | 2%[201 µM] | . | -1%[201 µM] | . | .
FC(F)C(F)(F)OCC(Cn1cncn1)c1ccc(Cl)cc1Cl (centres undefined) | . | . | . | -2%[201 µM] | . | -1%[201 µM] | . | .
CCCCN1C(=O)/C(=C/C=C/c2ccco2)C(=O)NC1=S | 228% | 41% | 14µM* | ? | 32µM* | 18% | 53% | 14µM* | APE1 dye cs=30%;APE1 FP inh=65%
CCCCn1c(N)c(C(=O)NCCN2CCOCC2)c2nc3ccccc3nc21 | -1% | 0% | -21% | 5% | -9% | -6% | . | .
